From PubChem BioAssay
Pf growth 48h: inhibits P. falciparum growth in the first generation, 48 h; P. falciparum luciferase growth in erythrocytes, 48 h; Potency, µM (highest dose often 28.7 µM), for the others: at the top dose activity change, negative = inhibition, usual class: inhibitors; hit rate 5.9% among 310,000; active = well fitted inhibition curve with a large enough effect; inconclusive = small, poorly fitted or top-dose-only effect, or another doubt; inactive = no such curve, though single readings can be large or run the other way; also: % is scaled to controls: 0 for no effect and ±100 for the full control effect
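Luciferase-expressing P. falciparum in infected erythrocytes (2% hematocrit, 0.1% parasitemia final) in RPMI 1640/0.5% Albumax were exposed to compound for 48 hours at 37 C, 5% CO2; growth read as luminescence.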
Pf growth 96h: P. falciparum growth inhibition at 96 hours; Potency, µM (doses to about 28.7 µM), without a hit: at the highest dose activity change, negative = inhibition, hits mostly inhibitors; hit rate 6.9% among 320,000; P. falciparum luciferase reporter growth, 96 h; active = well fitted inhibition curve with a large enough effect; inconclusive = small, poorly fitted or top-dose-only effect, or another doubt; inactive = no such curve, though single readings can be large or run the other way; also: % is scaled to controls: 0 for no effect and ±100 for the full control effect
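Plates of compound plus infected erythrocytes (2% hematocrit, 0.05% parasitemia final) incubate 96 hours, 37 C, 5% CO2. Detection reagent added; reduced luminescence from the parasites' luciferase reporter flags inhibition.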
SARS PLP yeast: inhibitors of SARS-CoV papain-like protease in yeast; S. cerevisiae expressing SARS-CoV PLpro, growth rescue; Potency, µM (titrated, usually from 32.9 µM), inactives show at the top dose activity, positive = growth rescue, most hits filed as activators; hit rate 0.19% among 330,000; AID 485353; also: 0% is about no effect; nearly all actives have a fitted effect of over 55% in size
NS1 function inh: blocks influenza NS1 protein function. Potency, µM (highest dose often 46.1 µM), without a hit: at the top dose activity, positive = more growth. hit rate 0.4% among 270,000; also: actives are rising curves; nearly all actives have a fitted effect of over 50% in size
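In this qHTS, NS1 from influenza A is expressed in budding yeast, where it slows growth. Cells are switched from glucose to 2% galactose medium (pH 6.0, -URA), treated with compound, and growth recovery is read at OD600.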
Numbers without * were called inactive; ? = inconclusive; / = no result shown. An excerpt weighted towards active compounds, which were near 10% of everything screened. Unless noted, calls follow the shape of the full dose curve. Potency is read from the fitted curve at half-maximal effect.

SMILES	Pf growth 48h	Pf growth 96h	SARS PLP yeast	NS1 function inh
O=c1[nH]c2ccccc2n1CCCN1CCN(C(c2ccccc2)c2ccccc2)CC1	12µM*	12µM*	4%	-14%
COC(=O)c1ccccc1NC(=O)COC(=O)c1ccccc1N=Nc1ccc(N(C)C)cc1	?	9.3µM*	-1%	4%
CC1Sc2ccc(C(=O)Nc3ccc(S(=O)(=O)N(C)C)cc3)cc2NC1=O (configuration not stated)	?	?	2%	/
O=C(c1cn(Cc2ccccc2)nc1-c1cccnc1)N1CCc2ccccc2C1	?	13µM*	-7%	/
CCOc1cc(C(=O)N/N=C/c2ccoc2)cc(OCC)c1OCC	-8%	?	-1%	12%
Cn1c(=O)c2c(SCC(=O)NCc3ccco3)nc(-c3ccccc3Cl)nc2n(C)c1=O	?	?	?	23%
COP(=O)(c1ccc(N(C)C)cc1)C(O)c1ccccc1 (configuration not stated)	?	?	0%	2%
O=C(COc1ccc(Cl)cc1)NCCNC(=O)c1ccccn1	24%	5%	-2%	1%
Fc1cnc(N/N=C/c2ccc(-c3ccc(Br)cc3)o2)nc1N1CCOCC1	?	5.9µM*	-2%	1%
COc1ccc2c(C)cc(=O)oc2c1C	/	5.9µM*	8%	-12%
CCCN(CC(=O)Nc1ccccc1OC)C(=O)c1ccc2c(c1)NC(=O)C(C)S2 (configuration not stated)	10µM*	?	1%	/
CCC(C)[C@H](NC(=O)N1CC(=O)Nc2ccccc21)C(=O)N[C@H](C(=O)O)c1ccccc1 (some centres not stated)	0%	6%	2%	-3%
CC(C)COc1ccc(C(=O)N/N=C/c2ccoc2)cc1	0%	5.9µM*	-4%	2%
Cc1cc(C)c(NC(=O)C2CCN(c3cnccn3)CC2)c(C)c1	6%	13µM*	-20%	-1%
COc1cc(-c2[o+]c3cc(O)cc(O)c3cc2O)cc(O)c1O	/	/	/	3%
Nc1nc2cc(S(=O)(=O)NC3=NCCCCC3)ccc2s1	?	?	3%	12%
COC(=O)c1cc2c(s1)c1cnn(Cc3ccccc3F)c(=O)c1n2C	5%	?	1%	/
O=C(NNC(=O)c1ccc(Br)s1)c1ccc(F)c(S(=O)(=O)N2CCOCC2)c1	-12%	10µM*	1%	/
COc1ccc(NC(=O)C2CCCN(c3nn4c(=O)cc(C)nc4s3)C2)c(OC)c1 (configuration not stated)	?	?	-1%	-11%
Cc1ccccc1NC(=O)Cn1nnc2ccccc21	23%	?	-1%	/
CC(C)CCNC(=O)Cn1c(=O)oc2cc(S(=O)(=O)N3CCc4ccccc43)ccc21	/	12µM*	2%	-61%
CCCCCC(O)(c1ccc(OC)cc1)C(CN1CCOCC1)c1ccccc1 (configuration not stated)	1.7µM*	8%	-1%	-2%
Cc1ccc2c(c1)C1CN(C)CCC1N2C(=O)c1cccc(S(=O)(=O)N(C)C)c1 (configuration not stated)	0%	2%	0%	4%
CC1(C)CC(NC(=O)c2ccc(-c3ccc([N+](=O)[O-])cc3)o2)CC(C)(C)N1	10µM*	?	3%	5%
c1ccc(C[C@H]2CNCCN2CCc2cccc3ccccc23)cc1	?	?	-6%	/
SMILES	Pf growth 48h	Pf growth 96h	SARS PLP yeast	NS1 function inh
COc1ccc(CN(C)C(=O)C2CC(=O)N(c3ccc4c(c3)OCCO4)C2)c(OC)c1 (configuration not stated)	?	6.6µM*	1%	/
COc1ccc2c3c([nH]c2c1)C(C)NCC3 (configuration not stated)	?	?	-1%	2%
O=C(Cn1c(=O)oc2cc(S(=O)(=O)N3CCc4ccccc43)ccc21)NC1CCCC1	/	?	-2%	4%
CN1CCc2c(cc(O)c(O)c2Cl)C(c2cccc(Cl)c2)C1 (configuration not stated)	/	/	/	17%
CCCc1cc(C(=O)Cc2ccc(F)cc2)c(O)cc1O	-15%	/	-35%	-30%
NNc1nc2c(-c3cccc(C(F)(F)F)c3)nnn2c2ccccc12	6.6µM*	26%	-4%	1%
N#Cc1ccc(-c2ccc(OCC(=O)NN=Cc3ccncc3)cc2)cc1	/	/	4%	/
COc1ccc(C(=O)c2ccc([N+](=O)[O-])cc2)cc1S(=O)(=O)N1CCC(C(=O)O)CC1	8%	25%	16%	-6%
CN(C)C(=O)Nc1cccc(OC(=O)N(C)C)c1	-10%	/	-3%	-8%
CN1CCN(C(=O)c2cc([N+](=O)[O-])cc([N+](=O)[O-])c2)CC1	?	?	4%	?
CCCc1cc(C(=O)Cc2ccc(C(=O)OCC)o2)c(O)cc1O	12µM*	12µM*	-26%	-84%
Oc1ccc(C[C@@H]2CNCCN2CCc2cc(C(F)(F)F)cc(C(F)(F)F)c2)cc1	8.3µM*	?	-12%	/
CCOc1cc(CNc2ccccc2)cc(Br)c1OCC(=O)NC(C)(C)C	?	9.3µM*	-15%	-60%
O=C1NC(=O)/C(=C\c2ccccc2OCc2ccc([N+](=O)[O-])cc2)N1	29%	12µM*	7%	7%
CCOc1ccccc1CNCCc1ccc2c(c1)OCO2	-5%	?	-4%	27%
Nn1c(SCC(=O)Nc2ccccc2Oc2ccccc2)nnc1C1CC1	38%	9%	1%	/
O=C(Nc1ccccc1)c1ccc(-c2ccc([N+](=O)[O-])cc2)o1	?	37%	-4%	-2%
Cc1cc(C)n2nc(SC(C)C(=O)N3CCC4(CC3)OCCO4)nc2n1 (configuration not stated)	2.6µM*	-27%	8%	-9%
Cc1ccc(-n2c(SCn3nnc4ccccc4c3=O)nnc2-c2cccnc2)c(C)c1	10µM*	?	2%	-3%
Brc1ccc(-c2ccc(/C=N/Nc3nc(N4CCOCC4)nc(N4CCOCC4)n3)o2)cc1	12µM*	11%	-1%	/
O=P1(NCCCn2cc[n+](Cc3nc4ccccc4[nH]3)c2)C=C(c2ccccc2)OC(c2ccccc2)=C1	12µM*	2.3µM*	-3%	-4%
COC(=O)[C@]1(Cc2ccccc2)N[C@H](CN(C)S(=O)(=O)c2ccc(-c3ccccc3)cc2)[C@@H]2C(=O)N(Cc3ccccc3)C(=O)[C@@H]21	/	/	6%	/
CC1CCCCC1NC(=O)CCNS(=O)(=O)c1ccc(Cl)cc1 (configuration not stated)	?	3%	1%	-26%
COc1cccc(NC(=O)CN(C)C(=O)c2cccc(S(=O)(=O)Nc3ccccc3OC)c2)c1	13µM*	?	/	/
CN(Cc1ccc(OCC(O)CN2CCCCC2)cc1)Cc1ccnc2ccccc12 (configuration not stated)	12µM*	3%	0%	3%
COc1ccc(CCNC(=O)c2cc(CC(C)C)on2)cc1OC	/	7.4µM*	-9%	-135%
O=C(COC(=O)Cc1ccc(S(=O)(=O)N2CCOCC2)s1)Nc1ccc(F)cc1F	/	/	-5%	/
Cc1cccc(CN2C(=O)N/C(=C/c3ccc(C)s3)C2=O)c1	/	3.3µM*	-4%	-6%
Oc1ccc(C[C@H]2CNCCN2CCc2cccc3ccccc23)cc1	5.2µM*	4.7µM*	4%	/
